Screening results from PubChem.
A selection: hits, their analogues and other compounds. The true share with any hit is near 3.7%.
TGFb SMAD3 inh: TGF-b pathway inhibition. HepG2 CAGA-GFP TGF-b/SMAD3 reporter, GFP fluorescence, 18 h; TGF-beta stimulated, 500 pg/mL final. Potency, µM (top dose mostly 46.1 µM), inactives show at the highest dose activity, negative = inhibition, usual class: inhibitors. 410,000 compounds, 1.2% hits; note: % is set by controls: 0 for no effect and ±100 for the full control effect; nearly all actives have a fitted effect of over 65% in size
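HEPG2 CAGA-GFP, 1000 cells/well; 2 h settle, 37 C; cpd via pin tool; TGF-b 500 pg/mL final; 18 h, 37 C; GFP imaging ex488/em500-530; %Activity normalised to -TGF-b and +DMSO controls; CRC fit, curve class.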
ATXN2 expr inh: inhibitors of ATXN2 expression; HEK-293 ATXN2-luciferase reporter, luminescence, 24 h; Potency, µM (top dose mostly 57 µM), for inactives: at the top dose activity change, negative = inhibition, hits mostly inhibitors; 360,000 compounds, 0.72% hits; AID 1745845; note: % is set by controls: 0 for no effect and ±100 for the full control effect; nearly all actives have a fitted effect of over 55% in size
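qHTS (up to 57 uM final) was run with 24 h compound exposure of reporter cells at 37 °C. Each well was multiplexed: SteadyGlo luminescence measured ATXN2-luciferase expression after a fluorogenic Gly-Phe-AFC viability readout (25 uM final).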
GLP-1R inv ag: GLP-1 receptor (human) inverse agonism; HEK293 GLP-1R CRE-luciferase, luminescence, 24 h; GLP-1R form is constitutively active; 410,000 compounds, 1.6% hits; Potency, µM (doses to about 38.3 µM), for the others: at the highest dose activity change, negative = inhibition, usual class: inhibitors; note: % is set by controls: 0 for no effect and ±100 for the full control effect; nearly all actives have a fitted effect of over 55% in size
Target sequence (P43220 whole entry, looked up): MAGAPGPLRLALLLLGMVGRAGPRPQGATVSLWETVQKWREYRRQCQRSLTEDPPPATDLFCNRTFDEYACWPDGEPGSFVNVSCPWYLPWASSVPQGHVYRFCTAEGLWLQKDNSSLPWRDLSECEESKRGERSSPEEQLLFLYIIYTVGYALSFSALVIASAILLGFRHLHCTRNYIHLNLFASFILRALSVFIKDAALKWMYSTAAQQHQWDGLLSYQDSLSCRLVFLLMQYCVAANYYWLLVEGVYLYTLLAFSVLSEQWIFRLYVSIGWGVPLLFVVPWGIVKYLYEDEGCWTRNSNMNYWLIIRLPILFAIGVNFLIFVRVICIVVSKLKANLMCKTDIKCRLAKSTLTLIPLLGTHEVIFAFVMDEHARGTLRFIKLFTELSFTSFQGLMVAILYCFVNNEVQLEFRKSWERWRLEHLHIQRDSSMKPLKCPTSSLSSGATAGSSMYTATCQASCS
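qHTS in 1536-well format: reporter HEK293 cells expressing constitutive GLP-1R activity in DMEM + 10% Nu serum, 24 hr with compounds at 37 deg C, luminescence read after 12 min with detection reagent.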
GLP1R ag: GLP-1 receptor (human) agonism; 380,000 compounds, 0.007% hits; Potency, µM (top dose mostly 45.6 µM), for the others: at the top dose activation, actives largely listed as activators; HEK293 GLP-1R CRE-luciferase, luminescence, 4-6 h; cells express a hypersensitive GLP-1R form; AID 624172; note: % of control where 0% means no effect
ATXN viability: reduces viability in counter-screen for ATXN expression inhibitors; S2 cells (HEK-293 line with an ATXN2-luciferase reporter) viability, CellTiter-Fluor protease fluorescence, 24 h; Potency, µM (highest dose often 56.7 µM), usual class: cytotoxic; 400,000 compounds, 0.49% hits; AID 651635; note: nearly all actives have a fitted effect of over 40% in size
HepG2 viability: HepG2 cytotoxicity, counter-screen for TGF-b inhibitors; Potency, µM (highest dose often 46.1 µM), for inactives: top-dose activity change, negative = cytotoxicity, hits mostly cytotoxic; HepG2 CAGA-GFP viability, ATP luminescence, 18 h; 410,000 compounds, 0.76% hits
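CellTiter-Glo luminescence gave cytotoxicity after 18 hours at 37 degrees C. The cells were HepG2 CAGA-GFP in 1% FBS DMEM, stimulated with 500 pg/mL TGF-beta after compound addition. %Activity was normalised to no-cell wells (complete cell-killing) and DMSO (no toxicity), and curves were fitted and classified.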
* = called active by the depositor; i = inactive; ? = inconclusive; . = no result shown; ! = not active in a repeat; [ ] = remark or other dose. Calls come from the whole dose curve; as a rule, active = well fitted curve in the direction sought with a large enough effect; inconclusive = small, poorly fitted or top-dose-only effect, or another doubt; inactive = no such curve, though single readings can be large; an effect the other way counts as inactive or inconclusive. Potency is the fitted concentration of half-maximal effect.

SMILES | TGFb SMAD3 inh | ATXN2 expr inh | GLP-1R inv ag | GLP1R ag | ATXN viability | HepG2 viability
C[C@@H]1CN([C@@H](C)CO)C(=O)c2cc(NC(=O)C3CC3)ccc2O[C@@H]1CN(C)Cc1ccc(Cl)c(Cl)c1 | ? | ? | 11.2µM* | -1.3% | ? | -13.3%
COC(=O)/C(=C\c1ccc([N+](=O)[O-])o1)NC(=O)c1ccccc1 | 11.2µM* | ? | 18.9% | 6.4% | ? | 12.6µM*
C=C1CC(COc2cc(=O)oc3ccccc23)(c2ccccc2)OC1=O (stereo not given) | 5.01µM* | ? | ? | -1.2% | . | 6.31µM*
CCn1c(C)c(C)c2cc(C(=O)N3CCc4ccccc4C3)ccc21 | ? | . | 8.91µM* | 17.8% | ? | -25.8%
CCc1sc(-c2cc3cccc(OC)c3oc2=O)nc1-c1cc(C)ccc1C | 11.8% | . | . | . | . | -9.9%
O=C(Nc1ccc(N2CCOCC2)c(S(=O)(=O)Nc2ccccc2Cl)c1)c1ccc(F)cc1 | 0.0% | -25.7% | 10µM* | 1.0% | i | -12.9%
COc1ccccc1C1CC(=O)Nc2cc(C)c(C)cc21 (stereo not given) | -18.5% | -20.6% | ? | 5.0% | i | 14.5%
O=C(Nc1cccc(Br)c1)N1CCC(CN2CCCCCC2)CC1 | -3.3% | . | -5.7% | . | . | -16.6%
C[C@@H](O)[C@H]1C(=O)N2C(C(=O)OCOC(=O)C(C)(C)C)=C(SC3CN(C4=NCCS4)C3)[C@H](C)[C@H]12 | . | -4.4% | . | . | . | .
COc1ccc(CN2CCC(CNS(=O)(=O)c3cccc(C(F)(F)F)c3)CC2)cc1 | -17.5% | -12.3% | 11.2µM* | 5.5% | i | -35.1%
COc1ccc(C(=O)Nc2ccccc2C(=O)N/N=C/c2ccccn2)cc1OC | ? | 28.2µM* | ? | ? | i | -18.0%
O=C1C(Cl)=C(NCCN2CCOCC2)C(=O)c2ccccc21 | ? | -35.8% | 9.2% | 0.1% | ? | 17.8µM*
CCCCNC(=O)CCCn1c(=O)c2ccccc2n(Cc2cccc(Cl)c2)c1=O | ? | -4.9% | -16.6% | 0.5% | i | -9.3%
CCOc1ccc(-c2cc(C(=O)NCCCN3CCN(CC)CC3)c3ccccc3n2)cc1 | 29.2% | -1.2% | ? | 7.2% | ? | 20µM*
COc1ccc(NC(=O)CN2CCCN(S(=O)(=O)c3ccc(F)cc3)CC2)cc1 | 4.3% | -21.5% | -7.9% | 14.0% | i | -12.3%
O=C(CCNS(=O)(=O)c1ccc2c(c1)CCN2C(=O)C1CC1)N1CCN(c2ccc(F)cc2)CC1 | ? | -32.4% | 9.8% | -7.4% | i | -18.2%
CN1CCN(C(=O)C2CCCCC2)CC1 | . | 7.3% | . | 0.0% | i | .
COc1ccc(C2CC(c3cccs3)=NN2C(=O)CSC2=NCCS2)cc1 (stereo not given) | -5.4% | 35.4% | ? | 5.5% | ? | -12.5%
COCCN1CCN(C(=O)c2cnn(-c3nccc(-c4ccco4)n3)c2C2CC2)CC1 | . | . | . | . | i | .
COCCNc1nc(NCCOC)c2sc(-c3ccccc3)cc2n1 | -1.9% | -17.0% | -22.7% | 6.7% | i | -29.0%
O=C(NCc1ccc(Cl)cc1Cl)C1CCN(S(=O)(=O)c2ccc3c(c2)OCCCO3)CC1 | 0.0% | 5.0% | 7.94µM* | 2.9% | i | -26.0%
CCOc1ccccc1NC(=O)c1cc(S(=O)(=O)NC2CCCC2)ccc1F | ? | ? | 6.31µM* | . | ? | -13.3%
O=C1NCC(c2ccccc2)C1C(=O)N/N=C\c1ccc(-c2ccc(Cl)c(Cl)c2)o1 (stereo not given) | ? | ? | 10µM* | -4.6% | ? | -111.0%
CN(C)CCNc1oc(COc2ccc(-c3ccccc3)cc2)nc1C#N | ? | ? | 0.0% | -19.4% | ? | 11.2µM*
O=C(NCCCN1CCN(CCCNC(=O)c2ccc(F)cc2)CC1)c1ccc(F)cc1 | -6.1% | 11.9% | 7.9% | -4.2% | i | -5.7%
SMILES | TGFb SMAD3 inh | ATXN2 expr inh | GLP-1R inv ag | GLP1R ag | ATXN viability | HepG2 viability
COc1cc(C(CC(=O)Nc2ccc(Br)cn2)N2Cc3ccccc3C2=O)cc(OC)c1OC (stereo not given) | 9.2% | -13.4% | -12.0% | 5.3% | i | -0.6%
CCOC(=O)c1ccc(N2C(=O)c3[nH]nc(-c4ccc(OC)cc4)c3C2c2cccc(O)c2)cc1 (stereo not given) | 15.8µM* | ? | ? | -2.3% | . | 10µM*
CSc1nc(=O)[nH]c2nc[nH]c12 | -1.9% | . | . | . | . | -13.4%
O=C(NC1CC1)C1=C[C@H](c2csc3ccccc23)C[C@H](OCc2ccc(CO)cc2)O1 | ? | -21.1% | -11.9% | 10.8% | ? | -18.1%
CCOc1ccc(CNC(=O)c2oc3c(c2C)-c2nn(Cc4cccc(Cl)c4)cc2CC3)cc1 | -25.6% | . | 11.2µM* | . | . | -3.3%
Cn1cc(C[C@@H](N)C(=O)O)c2ccccc21 | . | -4.0%[25.6 µM] | . | . | . | .
CC1C/C(=N\NC(=S)NC(C)C)CC(C)(C)C1 (stereo not given) | -8.7% | -9.3% | 4.47µM* | -6.2% | i | -6.3%
NC(=O)Nc1ccc(/C=C2\C=Cc3ccccc32)cc1 | ? | . | . | . | . | -48.9%
O=C(c1cc2ccc3cccnc3c2[nH]1)N1CCCCC1 | -27.8% | . | 6.31µM* | . | . | -67.5%
Cc1cccc(-c2nc3c4ccccc4nc(N4CCN(c5cccc(Cl)c5)CC4)n3n2)c1 | ? | . | -1.5% | . | . | 3.7%
C=CCOc1ccccc1C(=O)/C=C1/C(=O)Nc2ccccc21 | ? | -13.9% | ? | -1.6% | ? | 6.31µM*
COc1ccc(NC(=O)/C(Cl)=C(/Cl)S(=O)(=O)Cc2ccccc2)cn1 | ? | 12.6µM* | ? | -29.9% | 14.1µM* | 6.31µM*
Cc1ccccc1C1(CC(=O)N2CCCC(C)C2)CC(=O)N(Cc2cccnc2)C1=O (stereo not given) | . | . | . | . | i | .
CCc1ccc(-c2cc(C)no2)cc1S(=O)(=O)NCc1ccc(OC)cc1 | -20.3% | . | ? | . | . | -6.6%
COc1ccc(CNC(=O)C2(c3ccc(Cl)cc3)CC2)cc1 | -1.3% | -15.8% | 10µM* | 31.8% | i | 2.8%
Oc1c(C(c2ccc(Cl)cc2)N2CCCC2)cc(Cl)c2cccnc12 (stereo not given) | 4.2% | . | 5.62µM* | -1.9% | i | 6.1%
C/C=C1\COC(C(=O)NCCN2CCOCC2)(C(F)(F)F)C=C1C=C(C)C (stereo not given) | -31.1% | . | . | . | . | -11.9%
Cc1cccc(-c2noc(-c3ccc(N4CCN(C)CC4)c([N+](=O)[O-])c3)n2)c1 | 11.5% | 4.6% | ? | . | i | 6.2%
